22 compounds from PubChem BioAssay (NCATS) can be followed below.

Results filed as inconclusive are left out. Values without a mark were called inactive. Active and inactive are the calls of the source. Calls follow the shape of the dose curve; as a rule, active = well fitted curve in the direction sought with a large enough effect; inconclusive = small, poorly fitted or top-dose-only effect, or another doubt; inactive = no such curve, though single readings can be large; an effect the other way counts as inactive or inconclusive.

A short description of assay [1]: Quantitative highthroughput screen to assess conditional lethalithy of NOMO1 cells grown in RPMI1640 with untreated serum (RPMI+s) (AID 1963876). Also: nearly all actives have a fitted effect of over 35% in size. Also: potency is read from the fitted curve at half-maximal effect.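 As to viability: 100% = DMSO wells and 0% = empty wells without cells.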 The essentials: (§1)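 Each medium arm—HPLM with 10% dialyzed FBS, or RPMI1640 with 5 mM glucose and 10% untreated or dialyzed FBS—was screened against an 11-point, 3-fold compound titration for 48 h at 37 °C, with CellTiter-Glo luminescence as endpoint.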

Assay [2] is described as follows: Quantitative highthroughput screen to assess conditional lethalithy of NOMO1 cells grown in RPMI1640 with dialyzed fetal bovine serum (RPMI+ds) (AID 1963877). Also: nearly all actives have a fitted effect of over 30% in size. Also: potency is read from the fitted curve at half-maximal effect.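 As to viability: series mostly up to about 46 µM; 100% = DMSO control wells and 0% = empty wells.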 The essentials: as §1
The nature of assay [3]: Quantitative highthroughput screen to assess conditional lethalithy of NOMO1 cells grown in Human Plasma-Like Medium with dialyzed fetal bovine serum (HPLM+ds) (AID 1963878). Also: nearly all actives have a fitted effect of over 35% in size. Also: potency is read from the fitted curve at half-maximal effect.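 As to viability: 100% = DMSO wells and 0% = empty wells on each plate.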 The essentials:
as §1

Assay [4] in a line: Quantitative highthroughput screen to assess conditional lethalithy of P12 Ichikawa cells grown in Human Plasma-Like Medium with dialyzed fetal bovine serum (HPLM+ds) (AID 1963879). Also: nearly all actives have a fitted effect of over 35% in size. Also: potency is read from the fitted curve at half-maximal effect. As to viability: series mostly up to about 46 µM. The conditions noted are these: Potency: viability. In short, it runs like this:
as §1

A short description of assay [5]: Quantitative highthroughput screen to assess conditional lethalithy of P12 Ichikawa cells grown in RPMI1640 with dialyzed fetal bovine serum (RPMI+ds) (AID 1963880). Also: nearly all actives have a fitted effect of over 35% in size. Also: potency is read from the fitted curve at half-maximal effect.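 As to viability: 100% = DMSO wells and 0% = empty wells on each plate.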 The conditions noted are these: Potency: P12-Ichikawa viability. In short, it runs like this:
as §1

Assay [6] can be described thus: Quantitative highthroughput screen to assess conditional lethalithy of P12 Ichikawa cells grown in RPMI1640 with untreated serum (RPMI+s) (AID 1963881). Also: nearly all actives have a fitted effect of over 35% in size. Also: potency is read from the fitted curve at half-maximal effect.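 As to viability: series mostly up to about 46 µM; 100% = DMSO wells and 0% = empty wells without cells.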 The conditions noted are these: Potency: viability. In short, it runs like this:
as §1

A short description of assay [7]: Quantitative highthroughput screen to assess conditional lethalithy of SEM cells grown in RPMI1640 with unreated serum (RPMI+s) (AID 1963883). Also: nearly all actives have a fitted effect of over 35% in size. Also: potency is read from the fitted curve at half-maximal effect.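 As to viability: 100% = DMSO wells and 0% = empty wells without cells.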 In short, it runs like this: as §1
Assay [8] in a line: Quantitative highthroughput screen to assess conditional lethalithy of SEM cells grown in RPMI1640 with dialyzed fetal bovine serum (RPMI+ds) (AID 1963884). Also: nearly all actives have a fitted effect of over 35% in size. Also: potency is read from the fitted curve at half-maximal effect.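 As to viability: series mostly up to about 46 µM; 100% = DMSO control wells and 0% = empty wells without cells.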 The essentials:
as §1

Assay [9] can be described thus: Cellular viability qHTS for adrenocortical cancer (ACC) cell line NCI-H295R (AID 1963990).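 Also: 0% = DMSO only wells and -100% = full killing with cytotoxic reference compound; nearly all actives have a fitted effect of over 60% in size.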 The essentials:
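Compound titrations (up to 46 uM final) are applied to NCI-H295R cultures for 48 h at 37C. Viable cell number is estimated by CellTiter-Glo signal, normalised to DMSO and doxorubicin controls.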

Assay [10] in a line: Quantitative highthroughput screen to assess conditional lethalithy of SEM cells grown in Human Plasma-Like Medium with dialyzed fetal bovine serum (HPLM+ds) (AID 1963882). Also: nearly all actives have a fitted effect of over 35% in size. Also: potency is read from the fitted curve at half-maximal effect. As to viability: series mostly up to about 46 µM. The essentials: as §1
A short description of assay [11]: Cellular viability qHTS for adrenocortical cancer (ACC) cell line SW-13 (AID 1963989).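 Also: cells grown in serum-free medium with ITS supplement; % is scaled to controls: 0 for no effect and ±100 for the full control effect; nearly all actives have a fitted effect of over 65% in size.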 The settings on record: SW-13 ACC cells viability, CellTiter-Glo, 48 h; activity (max response): active compounds read low. The essentials:
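48 h treatment, SW-13 in ITS/DMEM serum-free; doses up to 46 uM; readout CellTiter-Glo luminescence; curve fit four-parameter logistic.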
On the technique in general: qHTS replaces the single test concentration by a dilution series.

For the compound `CC=C1C2C=C(C)CC1(N)c1ccc(=O)[nH]c1C2` (stereo not drawn), the Potency result in assay [1], in [2], in [3], in assay [4], in assay [5] and in [6] was “inactive” each time. For the same compound, the Potency result in assay [7] and in assay [8] was “inactive” throughout.

On to `C[N+]1(C)[C@@H]2CC(OC(=O)[C@H](CO)c3ccccc3)C[C@H]1[C@H]1O[C@@H]12` (stereo partly drawn), for which the Potency result in [1], in [2], in [3], in assay [4], in assay [5] and in assay [6] was “inactive” in each case. For the same compound, the Potency entry in assay [7] and in assay [8] was “inactive” each time.

Regarding `CN1CCC[C@H]1CCO[C@](C)(c1ccccc1)c1ccc(Cl)cc1`, the Potency entry in assay [1], in assay [2], in assay [3], in [4], in assay [5] and in [6] was “inactive” in each case. Also, the Potency result in assay [7] and in assay [8] was “inactive” each time.

`CN1C(=O)C[C@H](C(=O)N[C@@H](Cc2cnc[nH]2)C(=O)N2CCC[C@@H]2C(N)=O)NC1=O`: the Potency entry in assay [1], in [2], in assay [3], in assay [4], in [5] and in assay [6] was “inactive” in each case. For the same compound, the Potency result in assay [9] is “inactive”.

For the compound `C=CC[N+]1([C@H]2C[C@H]3[C@@H]4CC[C@H]5C[C@H](O)[C@@H](N6CCOCC6)C[C@]5(C)[C@@H]4CC[C@]3(C)[C@H]2OC(C)=O)CCCC1`, the Potency entry in [1], in [2], in assay [3], in assay [4], in [5] and in assay [10] was “inactive” each time. In addition, the Potency entry in assay [7] and in [8] was “inactive” throughout.

On to `NS(=O)(=O)OC[C@@H]1C[C@@H](n2ccc3c(N[C@H]4CCc5ccccc54)ncnc32)C[C@H]1O`, for which the Potency in assay [1] was 0.526 µM (active); in assay [2] it was 0.526 µM (active); in assay [3], 0.59 µM (active); in assay [4], 2.96 µM (active); in assay [5] it was 1.66 µM (active); in assay [10], 1.48 µM (active). For the same compound, the values for the Potency in assay [7] and in [8] were 1.48 µM (active) and 1.32 µM (active), respectively.

Regarding `NC1CCC(Nc2nc(Nc3ccc(C(=O)N4CCCCC4)cc3)c3ncn(-c4cccc(F)c4)c3n2)CC1` (stereo not drawn), the Potency result in [1], in assay [2], in [3], in assay [4], in assay [5] and in assay [10] was “inactive” in each case. Moreover, the Potency entry in [7] and in [8] was “inactive” throughout.

Take `COc1ccc(C=Cc2cc(OC)c(OC)c(OC)c2)cc1O`: the Potency result in [1], in [2], in assay [3], in assay [4], in assay [6] and in assay [7] was “inactive” each time. Moreover, the Potency result in [8] was “inactive”.

Turning to `CC(C(C)N1CC(=O)NC(=O)C1)N1CC(=O)NC(=O)C1` (stereo not drawn), the Potency entry in assay [1], in [2], in assay [3] and in [9] was “inactive” throughout. For the same compound, the Potency in assay [4] is 13.2 µM (active); in [6], 1.66 µM (active). In assay [11], the activity (max response) is 12.5%.

As for `CCCNS(=O)(=O)Nc1ncnc(OCCOc2ncc(Br)cn2)c1-c1ccc(Br)cc1`, the Potency entry in [1], in assay [2], in assay [3], in [4], in assay [5] and in assay [9] was “inactive” throughout.

Consider `COc1ccc(CCC(=O)Nc2nc3ccc(Cl)cc3s2)cc1OC`, for which the Potency entry in assay [1], in assay [2], in [3], in assay [4], in [5] and in [7] was “inactive” throughout. Moreover, the Potency result in [8] was “inactive”. In addition, the activity (max response) in [11] is -11.7%.

On to `CN[C@H](CC(C)C)C(=O)N[C@H]1C(=O)N[C@@H](CC(N)=O)C(=O)N[C@@H]2C(=O)N[C@H]3C(=O)N[C@H](C(=O)N[C@H](C(=O)O)c4cc(O)cc(O)c4-c4cc3ccc4O)[C@H](O)c3ccc(c(Cl)c3)Oc3cc2cc(c3O[C@@H]2O[C@H](CO)[C@@H](O)[C@H](O)[C@@H]2O[C@H]2C[C@](C)(N)[C@H](O)[C@H](C)O2)Oc2ccc(cc2Cl)[C@H]1O`, for which the Potency entry in assay [1], in assay [2], in [3], in assay [4], in assay [10] and in assay [7] was “inactive” in each case. Besides, the Potency entry in [8] was “inactive”.

On to `Cc1cc(CS(=O)(=O)c2ccccc2)cc(OCc2ccc(CN3CCC[C@H]3CO)cc2)c1`, for which the Potency is 1.05 µM (active) in [1]; 1.32 µM (active) in assay [2]; 0.662 µM (active) in assay [3]; 0.743 µM (active) in assay [4]; 1.05 µM (active) in [6]; 0.332 µM (active) in [7]. The Potency in assay [8] is 0.526 µM (active).

In the case of `Cc1nn(C)c2c1C(c1ccc(C(F)(F)F)cc1)C(C#N)=C(N)O2` (stereo not drawn), the Potency result in assay [1], in assay [2], in [3], in assay [4] and in [5] was “inactive” each time. Further, the activity (max response) in [11] was -18.7%.

Consider `O=c1c(O)c(-c2cc(O)c(O)c(O)c2)oc2cc(O)cc(O)c12`, for which the Potency entry in assay [1], in [2], in assay [3], in assay [4], in [6] and in [10] was “inactive” in each case. The Potency result in assay [7] and in assay [8] was “inactive” in each case. The activity (max response) in [11] is -0.163%.

Turning to `Cc1cc(OCCCc2c(C(=O)O)n(Cc3cccnc3)c3c(-c4c(COc5ccc(N6CCN([S+](C)(=O)[O-])CC6)cc5)nn(C)c4C)cccc23)cc(C)c1Cl`, the Potency entry in assay [1], in assay [2], in assay [3], in assay [4], in assay [6] and in [10] was “inactive” in each case. Also, in assay [8], the Potency is 18.7 µM (active).

Regarding `COc1cccc(N(C)C(=S)Oc2ccc3c(c2)CCCC3)n1`, the Potency entry in assay [1], in assay [2], in [3], in assay [4], in assay [6] and in assay [7] was “inactive” in each case. The Potency result in assay [8] is “inactive”.

Turning to `CN(C)CCC=C1c2ccccc2COc2ccc(CC(=O)O)cc21`, the Potency result in [1], in assay [2], in assay [3], in assay [4], in [6] and in assay [10] was “inactive” each time. Also, the Potency entry in [7] and in assay [8] was “inactive” throughout.

In the case of `C[C@]12C=CC(=O)N[C@@H]1CC[C@H]1[C@H]3CC[C@@H](C(=O)Nc4cc(C(F)(F)F)ccc4C(F)(F)F)[C@@]3(C)CC[C@@H]12`, the Potency result in assay [1], in [2], in [3], in [4], in assay [6] and in [10] was “inactive” throughout. The Potency entry in assay [7] and in [8] was “inactive” throughout.

For `C=C1C(=CC=C2CCC[C@]3(C)[C@@H]([C@H](C)CCCC(C)(C)O)CC[C@@H]23)C[C@@H](O)C[C@@H]1O`, the Potency entry in [1], in assay [2], in [3], in assay [4] and in assay [10] was “inactive” throughout.

Consider `Cc1ccc([N+](=O)[O-])cc1S(=O)(=O)N(C)N=Cc1cnc2ccc(Br)cn12`, for which the Potency in [1] is 0.0935 µM (active); in [2] it was 0.105 µM (active); in [3], 0.0526 µM (active); in [4], 0.166 µM (active); in assay [6] it was 0.132 µM (active); in assay [10], 0.059 µM (active). The Potency in assay [7] is 0.0662 µM (active); in [8], 0.0833 µM (active).

As for `CC(=O)OCC(=O)[C@@]1(O)CC[C@H]2[C@@H]3CCC4=CC(=O)CC[C@]4(C)[C@@H]3C(=O)C[C@@]21C`, the Potency result in assay [1], in assay [2], in [3], in assay [4], in [6] and in [10] was “inactive” in each case. The Potency entry in assay [7] and in assay [8] was “inactive” throughout.
